Screening results from PubChem BioAssay.
sEH inh – blocks human soluble epoxide hydrolase activity. P34913. recombinant human sEH enzymatic activity assay. inhibition, % at 2 µM. actives 0.34% (n = 91,000). AID 707; in the data active means inhibition above about 80%
sEH activator – activators of human soluble epoxide hydrolase; P34913; purified human sEH enzymatic activity, activator screen; activation, % at 2 µM; actives 0.04% (n = 91,000); in the data active means activation above about 37%
CYP2C19 inhib – blocks human cytochrome P450 2C19; P33261; CYP2C19 Supersomes, luciferin-H EGE luminescence, 30 min; inhibition, % at 5 µM; actives 21% (n = 96,000); AID 778;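 active means CYP2C19 inhibition above a set limit at 5 µM in the primary screen, cut at about 50% in these data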;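 further: plate controls were negative control wells for no effect and 2.5 mM tranylcypromine positive control for full effect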
Target sequence (P33261 whole entry, looked up): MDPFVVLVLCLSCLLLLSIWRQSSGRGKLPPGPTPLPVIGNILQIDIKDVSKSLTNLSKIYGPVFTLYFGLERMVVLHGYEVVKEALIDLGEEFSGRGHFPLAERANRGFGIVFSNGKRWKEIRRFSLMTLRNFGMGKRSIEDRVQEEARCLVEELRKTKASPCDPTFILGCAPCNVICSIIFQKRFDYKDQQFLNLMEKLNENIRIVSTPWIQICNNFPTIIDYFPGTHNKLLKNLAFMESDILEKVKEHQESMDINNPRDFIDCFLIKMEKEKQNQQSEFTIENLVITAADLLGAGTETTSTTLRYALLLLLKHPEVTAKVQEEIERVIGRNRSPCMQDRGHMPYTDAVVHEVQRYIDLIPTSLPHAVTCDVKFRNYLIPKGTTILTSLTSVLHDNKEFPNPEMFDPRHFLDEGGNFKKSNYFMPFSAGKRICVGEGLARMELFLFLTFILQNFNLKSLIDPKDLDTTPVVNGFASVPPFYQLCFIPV
CYP2C9 inh – human CYP2C9 inhibition | P11712 | CYP2C9 Supersomes, luciferin-H conversion, luminescence | inhibition, % at 5 µM | actives 20% (n = 96,000);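 active means blocking of liver enzyme CYP2C9 beyond about 50% at 5 µM, limit read from the data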
CYP2C9 activ – increases human cytochrome P450 2C9 activity; P11712; recombinant CYP2C9, luciferin-H conversion, luminescence; hits give high values; factor 1 = untreated enzyme, 0 = blocked; activation factor at 5 µM; actives 1.4% (n = 96,000);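 active means activation factor of 2 or more for CYP2C9 at a 5 µM dose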;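 further: 0 = sulfaphenazole-blocked wells and 1 = vehicle-only wells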
CYP2C19 activ – increases human CYP2C19 enzyme activity. P33261. recombinant CYP2C19, luciferin-H EGE luminescence; hits give high values; 0 = fully inhibited enzyme, 1 = untreated enzyme. activation factor at 5 µM. 96,000 tested, under 10 active. AID 1025;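 active means activation factor of at least 2 at 5 µM in the primary screen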;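 further: 0 = wells with 2.5 mM tranylcypromine and 1 = vehicle-only wells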
* hit, by the source's call; . = not tested or not shown. A selection: hits, their analogues and other compounds. The true share with any hit is near 27%.

SMILES	sEH inh	sEH activator	CYP2C19 inhib	CYP2C9 inh	CYP2C9 activ	CYP2C19 activ
O=C(Nc1ccccc1Sc1ccccc1)c1ccccc1F	-18	15	.	.	.	.
O=C(O)/C=C\C(=O)NCc1ccccc1	-1	3	-13	-19	1.2	1.1
COC(=O)c1ccccc1NC=C1C(=O)OC2(CCCCC2)OC1=O	.	.	4	25	0.7	1
CCOC(=O)C1CCN(C(=O)c2cc(S(=O)(=O)N3CCOCC3)c(Cl)cc2Cl)CC1	12	-12	16	40	0.6	0.8
CCCc1cc(=O)[nH]c(SCC(=O)CSc2nc(CCC)cc(=O)[nH]2)n1	.	.	11	70*	0.3	0.9
COc1cc(NC(=S)NN2CCN(C)CC2)cc(OC)c1	-8	8	3	10	0.9	1
Cc1cc(=O)oc2c1ccc1oc(/C(=N/O)c3ccccc3)c(C)c12	-5	7	6	60*	0.4	0.9
OC(COc1ccc2ccccc2c1Cl)CN1CCOCC1 (stereo not given)	-11	8	54*	-17	1.2	0.5
CSCSC1=C(C#N)C(c2ccc(Cl)cc2)C(C(C)=O)=C(C)N1 (stereo not given)	1	2	98*	100*	0	0
COc1ccc(-c2cc(C(=O)Nc3c(C)nn(Cc4ccc(Cl)cc4)c3C)no2)cc1	-11	11	51*	50	0.5	0.5
Brc1ccc(-c2nc(-c3ccccn3)no2)o1	-3	3	62*	27	0.7	0.4
CSc1ccc(C2C3(C#N)C(N)=NC4(OCCO4)C23C#N)cc1 (stereo not given)	-3	2	20	3	1	0.8
Cc1cccc(-n2cnc3c(c2=O)c2nc4ccccc4nc2n3Cc2ccco2)c1	.	.	50	42	0.6	0.5
CCOC(=O)/C(=N\Nc1ccc(Cl)cc1)c1csc(Nc2ccccc2)n1	-14	15	12	87*	0.1	0.9
Cc1cc(-n2c(C)cc(C(=O)CSc3ccc4c(c3)OCCO4)c2C)no1	-4	4	89*	31	0.7	0.1
COC(=O)C1CSc2[nH]c(=O)sc2C1c1ccc(O)c(OC)c1 (stereo not given)	-7	7	2	6	0.9	1
O=C(CSCc1ccccc1Cl)NN1C(=O)c2ccccc2C1=O	2	0	49	51*	0.5	0.5
COc1cc(S(=O)(=O)N(Cc2ccc(C)cc2)C2CCCCC2)ccc1-n1cnnn1	.	.	86*	84*	0.2	0.1
CC(C)c1ccc(S(=O)(=O)N2CCN(C(=O)c3cccc(F)c3)CC2)cc1	6	-5	67*	67*	0.3	0.3
Nc1c(S(=O)(=O)c2cc(Cl)ccc2Cl)c2nc3ccccc3nc2n1CCN1CCOCC1	5	-3	79*	96*	0	0.2
O=C(c1ccc(F)cc1)N1C2CCC1CC(O)(c1ccc(F)cc1)C2 (stereo not given)	3	-3	13	-4	1	0.9
CCN(CC)c1ccc(Nc2nc(N3CCOCC3)c3ccccc3n2)cc1	15	-15	54*	55*	0.4	0.5
O=C(Nc1nc2c(s1)CCCC2)c1ccc(Br)s1	.	.	6	38	0.6	0.9
COc1ccc(OC)c(NC(=O)C2CCN(c3nc(C)cc(C)n3)CC2)c1	-8	8	13	-33	1.3	0.9
CC(C)OCCCNC(=O)c1ccc(Br)cc1	7	-6	13	-8	1.1	0.9
SMILES	sEH inh	sEH activator	CYP2C19 inhib	CYP2C9 inh	CYP2C9 activ	CYP2C19 activ
CCCn1c(SCC(=O)NC)nnc1C(C)C	-3	1	-2	-20	1.2	1
COC(=O)c1cccc(NC(=O)Cn2cnc3c2c(=O)n(C)c(=O)n3C)c1	.	.	18	61*	0.4	0.8
Cc1ccc(CCNC(=O)C2CCC(=O)N2C2CCCC2)cc1 (stereo not given)	2	0	16	9	0.9	0.8
CCC1CCCCN1C(=O)CSc1nnc(CNC(=O)COc2ccc(Cl)cc2)o1 (stereo not given)	-4	6	45	62*	0.4	0.5
Brc1ccc(Oc2ncc(CN3CCN(c4ccccc4)CC3)s2)cc1	-12	10	57*	71*	0.3	0.4
COc1cccc(C(=O)NC(Cc2ccccc2)c2ccc3c(c2)OCCCO3)c1 (stereo not given)	5	-6	46	75*	0.2	0.5
Oc1ccc(C2N=C(c3ccccc3)NC(c3ccccc3)=N2)cc1	-6	7	15	20	0.8	0.8
O=C(CN1C(=O)CSc2ccccc21)NC1CCCC1	.	.	15	-127	2.3*	0.8
CCCCn1c(N)c(N(CCOC)C(=O)CSc2nc3ccc(C)cc3[nH]2)c(=O)[nH]c1=O	-3	4	-13	-10	1.1	1.1
CCCNC(=O)Nc1ccc2c(c1)N(C)C(=O)c1ccccc1S2	61	-60	41	79*	0.2	0.6
Cc1ccccc1-c1nc(CS(=O)(=O)CC(=O)N2CCc3ccccc32)c(C)o1	-1	1	.	.	.	.
O=C1C(Cl)=C(NCCc2ccccc2)C(=O)N1CCc1ccccc1	-1	4	-3	13	0.9	1
C#CC(CO)N(CCN(Cc1ccccc1)C(C#C)CO)Cc1ccccc1 (stereo not given)	-1	2	100*	95*	0.1	0
O=c1[nH]c(=O)n(Cc2ccccc2)c2c1C(C(F)(F)F)(C(F)(F)F)N=C(c1ccco1)N2	4	-3	16	46	0.5	0.8
Cc1nn(-c2ccccc2)c2nc(-c3ccco3)cc(C(=O)O)c12	-19	17	-6	46	0.5	1.1
CCOc1ccc(C(C)(C)C)cc1S(=O)(=O)n1nc(C)cc1C	15	-10	.	.	.	.
C=CCn1c(SCc2ccc(F)cc2)nc2c1c(=O)[nH]c(=O)n2C	3	-1	58*	46	0.5	0.4
CCOC(=O)CNC(=O)CSc1nnc(-c2ccco2)n1Cc1ccco1	2	0	13	6	0.9	0.9
CCOc1ccc(C2C(C#N)=C(N)SC(N)=C2C#N)cc1OC	.	.	54*	91*	0.1	0.5
COC(=O)C(C(=O)OC)C(C)C(C(=O)OC)C(=O)OC	-13	13	-9	-14	1.1	1.1
CC1Cc2ccccc2N1c1ncnc2c1nnn2Cc1ccccc1 (stereo not given)	-4	1	47	65*	0.4	0.5
CC(C(=O)N1c2ccccc2Sc2ccccc21)n1nnc(-c2cccs2)n1 (stereo not given)	2	-2	51*	83*	0.2	0.5
CC(C)(C)OC(=O)N1CCC(c2cc(=O)n3[nH]cc(C(=O)NC4CCCC4)c3n2)CC1	-2	4	39	95*	0	0.6
C(=N\Nc1nc(Nc2ccccc2)nc(N2CCOCC2)n1)/c1c[nH]c2ccccc12	7	-8	100*	88*	0.1	0
O=C(CCCN1C(=O)c2ccccc2C1=O)NCc1ccco1	0	4	.	.	.	.
c1ccc(CN2CCN(c3nc(NCc4ccco4)c4ccccc4n3)CC2)cc1	28	-27	51*	66*	0.3	0.5
